Where “and” joins values, the source holds several entries; their conditions need not be identical. Equal entries are not always repeated. The panel holds about 83,000 compounds, 20% with a hit somewhere; the sample as a whole holds those more often.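 Single-dose data. Exposure time 48 hours. Values below 10 considered active.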 Calls of active or inactive are those of the source.

The first assay concerns NCI-H226 lung. As to the kind of experiment: NCI-60 one-dose screen, 48 h (100 = growth as untreated, 0 = no growth, -100 = all killed). To be noted: 0.25 µM. How it is done: Growth inhibition of the NCI-H226 human Non-Small Cell Lung tumor cell line is measured as a screen for anti-cancer activity. Cells are grown in 96 well plates and exposed to the test compound for 48 hours. Compounds are tested at a single concentration, which is 10^-5 M for most compounds. The reported endpoint is percent growth (GI% or GIPRCNT), where numbers from 0 - 100% represent growth inhibition, and numbers from -100% - 0 represent cell death. For example, a value of 40 represents 60% growth inhibition. A value of 0 means no net growth occurred over the course of the experiment. A value of -40 indicates 40% of cells at the beginning of the experiment died by the end of the experiment. A value of -100 means all cells are dead at the end of the experiment.
NCI-60 Human Tumor Cell Lines Screen was performed using the standard one-dose NCI protocol, which is described in more detail at https://dtp.cancer.gov/discovery_development/nci-60/default.htm.
Compounds with GIPRCNT values below 10 were considered active. Activity score was based on GIPRCNT using the following formula: […]
Score is 0 for GIPRCNT values of 100 or above, 50 for GIPRCNT values of 0, and 100 for GIPRCNT values of -100.
Turning to `CCCCCCCCCCCCCCCc1ccc(Cl)c(O)c1Cl` (tested in a mixture with another compound), the growth was 5.35% (active).

The same assay, now with this note: 10 µM.
On to `CCCCCCCCCCCCCCCc1ccc(Cl)c(O)c1Cl` (tested in a mixture with another compound), for which the growth was 93.6% (inactive).

The assay is the same for the next values; noted with them: 10 µM unless noted.
For `CC1(c2ccc3ccccc3c2)CCC(=O)O1` (stereo not given), the growth was 110% (inactive).

For `Oc1c(CN2CCCCC2)ccc2cccnc12`, the growth was 63.8% (inactive) and 33.7% (inactive).

`COc1cc(C(=O)N/N=C/c2ccc(N(C)C)cc2)cc(OC)c1OC`: the growth was 71.9% (inactive).

As to `COc1ccc(NC(=S)Nc2ccccn2)cc1`, the growth was 86.2% (inactive).

As for `O=C1c2c(O)cc(O)cc2OC(c2ccc(O)c(O)c2)C1O` (stereo not given), the growth was 109% (inactive).

`Cn1c(=O)c2[nH]c(CCCCCCCCc3nc4ccccc4[nH]3)nc2n(C)c1=O`: the growth is 58.1% (inactive) and 66.3% (inactive).

Take `Clc1ccc(NC(Nc2ccc(Cl)cc2)C(Cl)(Cl)Cl)cc1`: the growth was 107% (inactive) and 96.8% (inactive).

Turning to `O=C(N/N=C/c1cccc2ccccc12)C1CC1`, the growth is 104% (inactive) and 92.2% (inactive).

`CN(C)CCCN1c2ccccc2Sc2ccc(Cl)cc21`: the growth was 106% (inactive) and 97.5% (inactive) and 92.1% (inactive).

As to `CC(C)CNC(=O)c1ccccc1C(=O)NC1(C(=O)NCC(C)C)CCCC1`, the growth was 99% (inactive) and 103% (inactive).

For the compound `CCOC(=O)c1sc(N)nc1-c1ccccc1`, the growth was 98.7% (inactive).

For `O=C(Nc1ccc([N+](=O)[O-])cc1Cl)c1cc(Cl)ccc1O`, the growth was -11.4% (active) and -4.59% (active).

On to `N=C1N=C(N)CS1`, for which the growth is 96.9% (inactive).

For the compound `Cc1cc(O)c(C(C)C)cc1S(=O)(=O)O` (tested in a mixture with another compound), the growth was 89% (inactive) and 43.4% (inactive) and 93.8% (inactive).

`CC(C)Cc1ccc(C(C)C(=O)NCc2ccc(Cn3c(=O)sn(CCCI)c3=O)cc2)cc1` (stereo not given): the growth was 83.8% (inactive) and 4.03% (active).

On to `CC1=C(/C=C/C(C)=C/C=C/C(C)=C/C(=O)Nc2ccc(O)cc2)C(C)(C)CCC1`, for which the growth was 74.3% (inactive).

For the compound `O=C(O)CCCCc1ccc([N+](=O)[O-])cc1`, the growth is 120% (inactive) and 108% (inactive).

`CC(/C=N/N1C(=O)c2ccccc2C1=O)c1ccccc1` (stereo not given): the growth was 90.6% (inactive).

As for `CNc1cc(-c2cccc(OC(F)(F)F)c2)nc2ccc(N3CCCC3)cc12`, the growth was 94.6% (inactive) and 68.5% (inactive) and -35.2% (active).

With `Cc1nn(-c2ccccc2)nc1C(=O)Nc1ccccc1C(=O)NCC1CC1`, the growth is 98.1% (inactive) and 45.7% (inactive).

As for `CC1=C(/C=C/C(C)=C/C=C/C(C)=C/C=N/NC(=S)NC(=S)N/N=C/C=C(C)/C=C/C=C(C)/C=C/C2=C(C)CCCC2(C)C)C(C)(C)CCC1`, the growth was -66.4% (active) and -86.6% (active).

Regarding `C#CCN(C)Cc1ccccc1`, the growth is 91.6% (inactive) and 95.2% (inactive).

With `O=C(N/N=C/c1ccccc1)N/N=C/c1ccccc1`, the growth was 106% (inactive) and 78.9% (inactive).

In the case of `CC1=C(/C=C/C(C)=C/C=C/C(C)=C/C(=O)O)C(C)(C)CCC1`, the growth is 93% (inactive) and 92.1% (inactive) and 88.2% (inactive).

Turning to `CC(O)Cn1cnc2c1c(=O)n(C)c(=O)n2C` (stereo not given), the growth is 102% (inactive).

For `c1ccc2cc(C[n+]3ccn(Cc4ccc5ccccc5n4)c3)ccc2c1`, the growth is 19.6% (inactive) and 46.4% (inactive).

Take `O=C(CCc1ccc(O)cc1)N/N=C/c1cc(Br)ccc1O`: the growth was 95.1% (inactive).

As for `CN(C)c1ccc(C(=C2C=CC(=[N+](C)C)C=C2)c2ccccc2Cl)cc1`, the growth is -41.3% (active) and -56.5% (active).

With `COc1cc2c(c(OC)c1OC)-c1ccc(OC)c(=O)cc1[C@@H](NC(C)=O)CC2`, the growth was 33.9% (inactive) and 13.1% (inactive) and 31% (inactive).

`CN(C)c1ccc(C(Cc2ccc3ccccc3n2)Cc2ccc3ccccc3n2)cc1`: the growth was 61.4% (inactive) and 71.9% (inactive).

On to `CCN(CC)CCOc1ccc(/C=N/Nc2nc3c([nH]2)c(=O)n(C)c(=O)n3C)cc1`, for which the growth was 102% (inactive) and 101% (inactive).

In the case of `Nc1ccc2[nH]c(-c3ccccc3)cc(=O)c2c1`, the growth was 101% (inactive).

`Cc1cc(C)c(N)c(Br)c1`: the growth is 106% (inactive).

As for `Cc1n[nH]c(=O)n(/N=C\c2c[nH]c3ccccc23)c1=O`, the growth was 103% (inactive).

Regarding `O=c1c2ccccc2nc2n1Cc1nc3ccccc3c(=O)n1C2`, the growth was 89.5% (inactive) and 97.8% (inactive).

For the compound `CCOC(=O)Nc1ccc2c(c1)/C(=N\NC(N)=S)c1ccccc1-2`, the growth is 76% (inactive) and 81.1% (inactive).

With `C[N+](C)(C)CN1C(=O)c2ccccc2C1=O`, the growth is 112% (inactive).

Turning to `CCN(CC)CCc1nc(-c2ccccc2)no1`, the growth is 85.8% (inactive) and 104% (inactive).

(Values after PubChem BioAssay (NCI).)
